Bioassay records (PubChem BioAssay)
TDP1 cell CPT = DT40-hTDP1 cell growth loss with CPT; chicken DT40 Tdp1-/-;hTDP1 cells + 20 nM CPT, ATP luminescence, 48 h; Potency, µM (series often up to 46.2 µM), inactives show at the highest dose activity change, negative = growth inhibition, hits mostly inhibitors; 420,000 tested, 12% active; AID 686979; note: potency is the fitted concentration of half-maximal effect; % is set by controls: 0 for no effect and ±100 for the full control effect; nearly all actives have a fitted effect of over 55% in size
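Chicken DT40 Tdp1-/- cells stably complemented with human TDP1 were seeded at 400 cells/well in medium containing 20 nM camptothecin, exposed to pin-transferred compounds, and grown at 37 °C for at least 48 hr. Viability was read as ATP luminescence.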
TGFb inhibitor = inhibitors of TGF-b signaling | HepG2 CAGA-GFP TGF-b/SMAD3 reporter, GFP fluorescence, 18 h; TGF-beta stimulated, 500 pg/mL final | 410,000 tested, 1.2% active | Potency, µM (doses to about 46.1 µM), inactives show at the top dose activity, negative = inhibition, hits mostly inhibitors; note: potency is the fitted concentration of half-maximal effect; % is set by controls: 0 for no effect and ±100 for the full control effect; nearly all actives have a fitted effect of over 65% in size
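HEPG2 CAGA-GFP cells (1000/well, DMEM with 1% FBS) were pre-incubated 2 h at 37 degrees C, given compound by pin tool, then stimulated with TGF-beta at 500 pg/mL final for 18 h before per-cell GFP fluorescence imaging.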
IL-1B inflam inh = blocks inflammasome-driven IL-1 beta release; activity change, % at 57.5 µM; THP-1 LPS/ATP IL-1B secretion, AlphaLISA, 16 h; hits give low values; 360,000 tested, 4.7% active; in the data active = activity change below about -50%; inconclusive = mostly about -30% to -49%; note: % is set by controls: 0 for no effect and ±100 for the full control effect
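THP-1 cells pretreated 1 hr with compounds (up to 57.5 uM final), then stimulated with LPS (250 ng/mL final) plus ATP (1.25 mM final); secreted IL-1B measured by AlphaLISA after 16 hr, decreased signal indicating inhibition.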
TDP1 inh = TDP1 (human) enzyme inhibition; recombinant TDP1, AlphaScreen DNA substrate cleavage; Potency, µM (titrated, usually from 130 µM), for the others: at the top dose activity change, negative = inhibition, hits mostly inhibitors; 350,000 tested, 0.28% active; Q9NUW8; note: potency is the fitted concentration of half-maximal effect; % is set by controls: 0 for no effect and ±100 for the full control effect; nearly all actives have a fitted effect of over 40% in size
Target sequence (Q9NUW8 whole entry, looked up): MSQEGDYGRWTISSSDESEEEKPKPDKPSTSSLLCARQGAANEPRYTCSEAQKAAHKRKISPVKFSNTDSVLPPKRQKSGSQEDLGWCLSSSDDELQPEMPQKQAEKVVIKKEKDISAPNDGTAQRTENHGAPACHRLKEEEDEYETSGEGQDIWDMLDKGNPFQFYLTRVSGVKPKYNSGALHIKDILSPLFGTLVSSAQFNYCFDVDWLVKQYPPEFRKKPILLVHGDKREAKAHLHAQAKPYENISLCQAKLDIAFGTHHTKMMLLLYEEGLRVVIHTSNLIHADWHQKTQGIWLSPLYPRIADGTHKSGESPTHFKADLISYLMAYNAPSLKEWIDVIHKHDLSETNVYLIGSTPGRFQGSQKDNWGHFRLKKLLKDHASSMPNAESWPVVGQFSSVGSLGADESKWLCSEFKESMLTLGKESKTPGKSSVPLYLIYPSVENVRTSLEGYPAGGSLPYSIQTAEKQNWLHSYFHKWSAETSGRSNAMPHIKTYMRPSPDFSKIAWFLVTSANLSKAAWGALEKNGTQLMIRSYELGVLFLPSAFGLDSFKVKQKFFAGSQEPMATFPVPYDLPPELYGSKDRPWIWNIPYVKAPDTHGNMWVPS
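Here, a 5' biotin and 3' phosphotyrosine-FITC DNA oligonucleotide reports Tdp1 activity: intact substrate bridges AlphaScreen beads, while cleavage leaves a 3' phosphate and drops signal. All incubations at room temperature.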
DT40 TDP1 no CPT = qHTS for Inhibitors of human tyrosyl-DNA phosphodiesterase 1 (TDP1): qHTS in cells in absence of CPT. DT40 Tdp1-/- hTDP1 cells, no CPT, ATP luminescence, 48 h. Potency, µM (top dose mostly 46.2 µM), without a hit: top-dose activity change, negative = growth inhibition, most hits filed as inhibitors. 420,000 tested, 15% active. AID 686978, 2013; note: potency is the fitted concentration of half-maximal effect; % is set by controls: 0 for no effect and ±100 for the full control effect; nearly all actives have a fitted effect of over 55% in size
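A cellular qHTS used chicken DT40 cells lacking endogenous Tdp1 but carrying stably transfected human TDP1. Compounds were applied without camptothecin, and cell growth kinetics were judged by ATP-dependent luminescence after ≥48 hr.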
HepG2 tox = counter-screen for TGF-b inhibitors: cytotoxicity in HepG2 cells; HepG2 CAGA-GFP viability, ATP luminescence, 18 h; Potency, µM (top dose mostly 46.1 µM), for the others: at the highest dose activity change, negative = cytotoxicity, most hits filed as cytotoxic; 410,000 tested, 0.76% active; note: potency is the fitted concentration of half-maximal effect
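HepG2 CAGA-GFP cells (1000/well, DMEM with 1% FBS) received compound, then TGF-beta at 500 pg/mL final, and were incubated 18 hours at 37 degrees C. Viability was read by CellTiter-Glo luminescence. Media-only wells were set as complete cell-killing and DMSO as no toxicity.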
Active calls of the source: *; [ ] = another dose, or the depositor's remark. An excerpt weighted towards active compounds, which were near 18% of everything screened. Unless noted, calls come from the whole dose curve; as a rule, active = well fitted curve in the direction sought with a large enough effect; inconclusive = small, poorly fitted or top-dose-only effect, or another doubt; inactive = no such curve, though single readings can be large; an effect the other way counts as inactive or inconclusive.

Screening c1ccc(-c2cn(-c3ccccc3)c3ncnc(N4CCCCC4)c23)cc1 returned TDP1 cell CPT 9.2µM*, TGFb inhibitor 16%, IL-1B inflam inh -57*, TDP1 inh -8%, DT40 TDP1 no CPT 18µM* and HepG2 tox 7%.
`CCCCC[C@H](O)/C=C\[C@@H]1[C@H](O)CC(=O)[C@@H]1CCCCCCC(=O)O` gave TDP1 inh 5%[56.1 µM].
Screening O=C1c2ccccc2C(Nc2ccccc2)N1Cc1ccc2c(c1)OCO2 (configuration not stated) returned TDP1 cell CPT -1%, TGFb inhibitor -7%, IL-1B inflam inh inconclusive, DT40 TDP1 no CPT -13% and HepG2 tox 3%.
`CC(NC(=O)c1cnccn1)c1ccc(S(N)(=O)=O)cc1` (configuration not stated) gave TDP1 cell CPT inconclusive, TGFb inhibitor 0%, IL-1B inflam inh 0, TDP1 inh 4%, DT40 TDP1 no CPT inconclusive and HepG2 tox 0%.
For Clc1ccc(-n2ncc3c(NCc4ccco4)ncnc32)cc1 the results were TDP1 cell CPT inconclusive, TGFb inhibitor 1%, IL-1B inflam inh 0, TDP1 inh 3%, DT40 TDP1 no CPT 15µM* and HepG2 tox -28%.
Screening Cc1cccn2c(=O)c3cc(C(=O)NC4CCCCC4)c(=N)n(Cc4ccc(F)cc4)c3nc12 returned TDP1 cell CPT 8.2µM*, TGFb inhibitor -2%, IL-1B inflam inh 92, TDP1 inh 3%, DT40 TDP1 no CPT 15µM* and HepG2 tox -4%.
`CCCC(C(=O)NC1CCCC1)N(Cc1ccccc1Cl)C(=O)c1snc(C(N)=O)c1N` (configuration not stated) gave TDP1 cell CPT -25%, TGFb inhibitor -7%, IL-1B inflam inh inconclusive, TDP1 inh 7%, DT40 TDP1 no CPT -19% and HepG2 tox 7%.
Screening COCCn1nnnc1CN(CCc1ccccc1)Cc1cc2ccc(C)cc2[nH]c1=O returned TDP1 cell CPT inconclusive, TGFb inhibitor 10%, IL-1B inflam inh 0, TDP1 inh 5%, DT40 TDP1 no CPT 26µM* and HepG2 tox -9%.
COc1ccc(S(=O)(=O)N2CCN(C(=O)c3ccccc3Cc3ccccc3)CC2)cc1OC was read as TDP1 cell CPT inconclusive, TGFb inhibitor -3%, IL-1B inflam inh 32, DT40 TDP1 no CPT 23µM* and HepG2 tox -25%.
COc1ccc(/C=C2\SC(=O)N(CCNC(=O)CCS(=O)(=O)c3ccc(C)cc3)C2=O)cc1 was read as TDP1 cell CPT 13µM*, TGFb inhibitor inconclusive, IL-1B inflam inh -12, TDP1 inh 2%, DT40 TDP1 no CPT 21µM* and HepG2 tox -31%.
`Cc1ccc(-n2nnnc2-c2cnc(N3CCCC3)nc2C(F)(F)F)cc1` gave TDP1 cell CPT 23µM*, TGFb inhibitor inconclusive, IL-1B inflam inh -25, TDP1 inh 2%, DT40 TDP1 no CPT 12µM* and HepG2 tox -11%.
`CCCCCCCCCc1conc1C(=O)/C=C/c1ccco1` gave TDP1 cell CPT 6%, IL-1B inflam inh 1 and DT40 TDP1 no CPT -13%.
Cc1ccc(Cl)cc1N1CCN(C(=O)c2cnc(N3CCOCC3)c3ccccc23)CC1 was read as TDP1 cell CPT 5.8µM*, TGFb inhibitor inconclusive, TDP1 inh 3%, DT40 TDP1 no CPT 6.5µM* and HepG2 tox -39%.
COc1ccc(-c2[nH]c(-c3ccc(F)cc3)nc2SCC(=O)NC2CCCC2)cc1 was read as TDP1 cell CPT inconclusive, TGFb inhibitor inconclusive, IL-1B inflam inh -14, TDP1 inh -1%, DT40 TDP1 no CPT inconclusive and HepG2 tox -22%.
